# In publication PMC7862700, “An all-to-all approach to the identification of sequence-specific readers for epigenetic DNA modifications on cytosine”:
# Key:
# Experiment in all cases: DAPPL (digital affinity profiling via proximity ligation, sequencing); 10 mM Tris-HCl pH 7.5, 50 mM NaCl, 1 mM DTT, 4% glycerol, room temperature, 30 min; GST-TFs on glutathione beads, 16-mer random dsDNA library, 0.1% formaldehyde crosslink after washing; high values mean tight binding
# Details in all cases: protein: recombinant; tags: N-terminal GST; dsDNA, one strand shown
# FLI1 = molecular target: T1, FLI1 (Homo sapiens, UniProt Q01543 1-452)
# T1 sequence: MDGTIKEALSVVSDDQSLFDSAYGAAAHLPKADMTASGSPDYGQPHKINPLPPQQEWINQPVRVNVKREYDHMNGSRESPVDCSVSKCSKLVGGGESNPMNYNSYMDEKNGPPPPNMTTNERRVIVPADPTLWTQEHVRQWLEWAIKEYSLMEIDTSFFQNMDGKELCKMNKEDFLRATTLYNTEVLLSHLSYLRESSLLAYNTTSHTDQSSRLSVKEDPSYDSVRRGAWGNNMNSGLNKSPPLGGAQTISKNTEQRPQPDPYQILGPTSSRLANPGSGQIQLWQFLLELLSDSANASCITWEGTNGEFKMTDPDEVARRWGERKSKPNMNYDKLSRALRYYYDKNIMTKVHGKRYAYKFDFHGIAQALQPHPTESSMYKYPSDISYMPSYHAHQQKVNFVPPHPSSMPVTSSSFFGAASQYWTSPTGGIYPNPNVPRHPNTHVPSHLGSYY
# Outline: (§1)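 Each value of binding signal is a hexamer's read frequency for a factor divided by the same hexamer's frequency in the tag-only sample. Barcoded, bead-captured GST fusions of human transcription factors made in yeast were pooled with that sample and incubated with 200 nmole of a random double-stranded 16-mer DNA library in Tris/NaCl/DTT/glycerol buffer at room temperature for 30 min. Washing, 0.1% formaldehyde crosslinking, proximity ligation, PCR and Illumina NextSeq500 sequencing followed.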
# ELK1 = molecular target: T2, ELK1 (Homo sapiens, UniProt P19419 1-428)
# T2 sequence: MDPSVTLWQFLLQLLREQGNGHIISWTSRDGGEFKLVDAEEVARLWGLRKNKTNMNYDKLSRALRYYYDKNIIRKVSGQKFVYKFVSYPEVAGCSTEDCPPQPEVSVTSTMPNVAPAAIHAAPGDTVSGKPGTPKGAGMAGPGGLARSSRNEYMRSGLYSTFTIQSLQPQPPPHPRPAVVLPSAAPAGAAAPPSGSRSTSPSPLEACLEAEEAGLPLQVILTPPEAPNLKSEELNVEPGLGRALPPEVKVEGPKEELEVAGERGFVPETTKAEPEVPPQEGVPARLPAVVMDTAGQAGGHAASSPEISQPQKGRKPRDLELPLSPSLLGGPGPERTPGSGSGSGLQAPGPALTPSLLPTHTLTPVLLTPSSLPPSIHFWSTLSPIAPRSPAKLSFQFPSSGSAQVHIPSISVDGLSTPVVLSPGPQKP
# Outline: as §1
# GABPA = molecular target: T3, GABPA (Homo sapiens, UniProt Q06546 1-454)
# T3 sequence: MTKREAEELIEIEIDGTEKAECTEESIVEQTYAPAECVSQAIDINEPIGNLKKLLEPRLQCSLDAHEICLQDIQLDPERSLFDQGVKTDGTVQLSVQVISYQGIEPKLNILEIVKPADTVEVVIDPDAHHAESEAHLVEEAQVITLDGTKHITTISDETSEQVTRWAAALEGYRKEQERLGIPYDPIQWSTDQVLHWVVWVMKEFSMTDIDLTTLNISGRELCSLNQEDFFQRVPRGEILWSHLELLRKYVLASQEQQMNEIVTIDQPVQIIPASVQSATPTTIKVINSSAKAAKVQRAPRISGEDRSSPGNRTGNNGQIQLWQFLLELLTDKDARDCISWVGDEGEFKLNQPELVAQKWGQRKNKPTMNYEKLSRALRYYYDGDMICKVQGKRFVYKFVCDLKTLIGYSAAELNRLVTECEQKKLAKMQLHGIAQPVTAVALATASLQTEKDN
# Outline: as §1
# ERG = molecular target: T4, ERG (Homo sapiens, UniProt P11308 1-479)
# T4 sequence: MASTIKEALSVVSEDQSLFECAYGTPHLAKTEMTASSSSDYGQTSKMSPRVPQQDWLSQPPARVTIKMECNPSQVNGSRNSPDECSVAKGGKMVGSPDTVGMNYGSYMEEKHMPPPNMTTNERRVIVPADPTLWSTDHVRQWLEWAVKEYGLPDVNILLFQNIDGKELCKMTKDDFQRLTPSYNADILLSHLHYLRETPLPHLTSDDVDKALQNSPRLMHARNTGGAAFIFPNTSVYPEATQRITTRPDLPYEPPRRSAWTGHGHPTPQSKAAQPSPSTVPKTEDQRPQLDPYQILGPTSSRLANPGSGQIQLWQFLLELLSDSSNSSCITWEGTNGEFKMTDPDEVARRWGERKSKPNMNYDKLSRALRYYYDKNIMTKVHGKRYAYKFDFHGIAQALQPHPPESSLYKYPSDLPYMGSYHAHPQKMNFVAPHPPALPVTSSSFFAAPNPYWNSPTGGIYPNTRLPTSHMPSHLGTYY
# Outline: as §1
# ELF1 = ELF1 (Homo sapiens, UniProt P32519 1-619)
# Outline: as §1
# EHF = molecular target: T5, EHF (Homo sapiens, UniProt Q9NZC4 1-300)
# T5 sequence: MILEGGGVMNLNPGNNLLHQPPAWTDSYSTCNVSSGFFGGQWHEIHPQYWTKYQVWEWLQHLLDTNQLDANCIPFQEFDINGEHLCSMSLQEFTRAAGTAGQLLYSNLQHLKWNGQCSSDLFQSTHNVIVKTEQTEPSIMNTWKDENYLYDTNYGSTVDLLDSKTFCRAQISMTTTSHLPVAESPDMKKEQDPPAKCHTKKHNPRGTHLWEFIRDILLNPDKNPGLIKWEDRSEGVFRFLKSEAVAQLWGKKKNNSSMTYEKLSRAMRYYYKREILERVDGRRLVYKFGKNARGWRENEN
# Outline: as §1
# SPI1 [1] = molecular target: SPI1 (Homo sapiens, UniProt P17947 1-270)
# Outline: as §1
# SPIB = SPIB (Homo sapiens, UniProt Q01892 1-262)
# Outline: as §1
# ELK3 = molecular target: T6, ELK3 (Homo sapiens, UniProt P41970 1-407)
# T6 sequence: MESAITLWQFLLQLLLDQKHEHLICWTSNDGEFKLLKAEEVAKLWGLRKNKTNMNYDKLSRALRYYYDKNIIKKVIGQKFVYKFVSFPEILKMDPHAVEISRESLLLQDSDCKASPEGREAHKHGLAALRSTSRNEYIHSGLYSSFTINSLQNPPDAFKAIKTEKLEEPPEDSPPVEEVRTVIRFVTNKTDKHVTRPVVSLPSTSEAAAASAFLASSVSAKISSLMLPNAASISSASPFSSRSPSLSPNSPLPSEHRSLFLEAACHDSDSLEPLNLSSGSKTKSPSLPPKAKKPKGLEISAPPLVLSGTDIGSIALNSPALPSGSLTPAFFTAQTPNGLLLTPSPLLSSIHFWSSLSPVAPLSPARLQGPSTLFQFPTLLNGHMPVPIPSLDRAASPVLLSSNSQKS
# Outline: as §1
# SPI1 [2] = molecular target: SPI1 (Homo sapiens, UniProt P17947 1-270); remark: listed apart in the source
# Outline: as §1
# ELF1, sequence (P32519 whole entry): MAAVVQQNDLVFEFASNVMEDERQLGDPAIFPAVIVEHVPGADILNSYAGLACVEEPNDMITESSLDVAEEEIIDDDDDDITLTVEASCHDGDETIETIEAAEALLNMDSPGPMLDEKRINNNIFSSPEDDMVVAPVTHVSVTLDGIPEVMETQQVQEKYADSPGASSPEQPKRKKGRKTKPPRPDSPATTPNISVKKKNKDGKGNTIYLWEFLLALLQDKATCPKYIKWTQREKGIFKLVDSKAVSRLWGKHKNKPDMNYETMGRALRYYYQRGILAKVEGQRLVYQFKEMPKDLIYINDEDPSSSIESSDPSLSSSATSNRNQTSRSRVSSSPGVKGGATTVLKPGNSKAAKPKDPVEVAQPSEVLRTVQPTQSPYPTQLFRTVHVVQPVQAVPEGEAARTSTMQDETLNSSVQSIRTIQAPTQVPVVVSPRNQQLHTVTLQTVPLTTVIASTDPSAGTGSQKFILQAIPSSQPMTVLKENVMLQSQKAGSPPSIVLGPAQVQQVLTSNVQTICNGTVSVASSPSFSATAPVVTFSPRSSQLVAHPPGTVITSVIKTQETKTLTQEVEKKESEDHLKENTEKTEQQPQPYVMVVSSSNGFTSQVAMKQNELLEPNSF
# SPIB, sequence (Q01892 whole entry): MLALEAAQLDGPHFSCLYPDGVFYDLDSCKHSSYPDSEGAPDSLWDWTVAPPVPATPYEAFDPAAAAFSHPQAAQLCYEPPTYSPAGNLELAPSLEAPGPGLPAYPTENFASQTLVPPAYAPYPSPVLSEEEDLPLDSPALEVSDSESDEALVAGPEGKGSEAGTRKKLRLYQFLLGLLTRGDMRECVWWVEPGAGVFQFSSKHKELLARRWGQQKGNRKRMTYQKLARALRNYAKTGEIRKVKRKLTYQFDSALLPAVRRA
Sequence,binding signal (FLI1),binding signal (ELK1),binding signal (GABPA),binding signal (ERG),binding signal (ELF1),binding signal (EHF),binding signal (SPI1 [1]),binding signal (SPIB),binding signal (ELK3),binding signal (SPI1 [2])
GCTCGC,"1.39 fold enrichment (6-mer frequency, TF over GST control)","1.29 fold enrichment (6-mer frequency, TF over GST control)","1.41 fold enrichment (6-mer frequency, TF over GST control)","1.29 fold enrichment (6-mer frequency, TF over GST control)","1.42 fold enrichment (6-mer frequency, TF over GST control)","1.27 fold enrichment (6-mer frequency, TF over GST control)","1.29 fold enrichment (6-mer frequency, TF over GST control)","1.42 fold enrichment (6-mer frequency, TF over GST control)","1.38 fold enrichment (6-mer frequency, TF over GST control)",–
CGTACT,"1.2 fold enrichment (6-mer frequency, TF over GST control)","1.17 fold enrichment (6-mer frequency, TF over GST control)","1.19 fold enrichment (6-mer frequency, TF over GST control)","1.16 fold enrichment (6-mer frequency, TF over GST control)","1.27 fold enrichment (6-mer frequency, TF over GST control)","1.18 fold enrichment (6-mer frequency, TF over GST control)","1.11 fold enrichment (6-mer frequency, TF over GST control)","1.12 fold enrichment (6-mer frequency, TF over GST control)","1.26 fold enrichment (6-mer frequency, TF over GST control)",–
TTAATT,"1.38 fold enrichment (6-mer frequency, TF over GST control)","1.34 fold enrichment (6-mer frequency, TF over GST control)","1.42 fold enrichment (6-mer frequency, TF over GST control)","1.32 fold enrichment (6-mer frequency, TF over GST control)","1.37 fold enrichment (6-mer frequency, TF over GST control)","1.39 fold enrichment (6-mer frequency, TF over GST control)","1.38 fold enrichment (6-mer frequency, TF over GST control)","1.36 fold enrichment (6-mer frequency, TF over GST control)","1.54 fold enrichment (6-mer frequency, TF over GST control)",–
GTATCC,"1.88 fold enrichment (6-mer frequency, TF over GST control)","1.9 fold enrichment (6-mer frequency, TF over GST control)","1.78 fold enrichment (6-mer frequency, TF over GST control)","1.89 fold enrichment (6-mer frequency, TF over GST control)","1.89 fold enrichment (6-mer frequency, TF over GST control)","1.92 fold enrichment (6-mer frequency, TF over GST control)","1.7 fold enrichment (6-mer frequency, TF over GST control)","1.89 fold enrichment (6-mer frequency, TF over GST control)","1.88 fold enrichment (6-mer frequency, TF over GST control)",–
CCGCTT,"1.89 fold enrichment (6-mer frequency, TF over GST control)","1.89 fold enrichment (6-mer frequency, TF over GST control)","1.84 fold enrichment (6-mer frequency, TF over GST control)","1.85 fold enrichment (6-mer frequency, TF over GST control)","1.92 fold enrichment (6-mer frequency, TF over GST control)","1.93 fold enrichment (6-mer frequency, TF over GST control)","2.69 fold enrichment (6-mer frequency, TF over GST control)","1.93 fold enrichment (6-mer frequency, TF over GST control)","2.06 fold enrichment (6-mer frequency, TF over GST control)",–
TTCCGG,"5.8 fold enrichment (6-mer frequency, TF over GST control)","5.94 fold enrichment (6-mer frequency, TF over GST control)","5.16 fold enrichment (6-mer frequency, TF over GST control)","7.1 fold enrichment (6-mer frequency, TF over GST control)","5.41 fold enrichment (6-mer frequency, TF over GST control)","5.96 fold enrichment (6-mer frequency, TF over GST control)",–,"5.9 fold enrichment (6-mer frequency, TF over GST control)","6.93 fold enrichment (6-mer frequency, TF over GST control)","5.73 fold enrichment (6-mer frequency, TF over GST control)"
TCCGGT,"3.61 fold enrichment (6-mer frequency, TF over GST control)","3.83 fold enrichment (6-mer frequency, TF over GST control)","3.5 fold enrichment (6-mer frequency, TF over GST control)","4.63 fold enrichment (6-mer frequency, TF over GST control)","3.46 fold enrichment (6-mer frequency, TF over GST control)","3.67 fold enrichment (6-mer frequency, TF over GST control)",–,"3.58 fold enrichment (6-mer frequency, TF over GST control)","4.4 fold enrichment (6-mer frequency, TF over GST control)","3.58 fold enrichment (6-mer frequency, TF over GST control)"
